Assay results taken from PubChem BioAssay AID1259312 (Keith Lab, Institute of Cancer Science, University of …, 2017).
The whole screen tested about 4,500 compounds, of which about 200 (4.4%) were called active.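 How the source made its calls: active means cell survival measured by absorbance rises more than 2.5-fold over infected cells without compound; inactive means the rest.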 Many of the other results were omitted from the sample, so actives are more common in it than they were.

test: survival after telomere uncapping, modulators, primary screen, cell-based (AID 1259312); conditions: HCT116 + Ad-hTR-mut, MTT, 5 d; at 10 µM, active compounds read high;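 further: virus expresses mutant telomerase RNA that uncaps telomeres and kills cells; compound added 2 days after infection so exposure lasts 3 days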

Row | SMILES | fold change
1 | COC(=O)C1=c2s/c(=C/c3ccncc3)c(=O)n2C(c2ccncc2)C(C#N)=C1N (centres undefined) | 1.32 (inactive)
2 | CN(Cc1cccs1)C(=S)SCCO | 1.27 (inactive)
3 | COc1ccnc2cc(Cl)ccc12 | 1.06 (inactive)
4 | COc1ccc(N=Nc2c(N)n[nH]c2N)cc1 | active
5 | CCCN=C(CC)c1c(C(F)(F)F)[nH]n(-c2nc3ccccc3s2)c1=O | inactive
6 | CN1CCN(S(=O)(=O)c2ccc(Br)cc2)CC1 | 3.8 (active)
7 | CC(=O)Nc1ccc2nc(SCC(=O)Nc3nccs3)sc2c1 | -1.04 (inactive)
8 | O=c1c2ccccc2c2nc3c(c(-c4ccccc4)c12)c(=O)c1ccccc13 | -1.07 (inactive)
9 | CC1NC(=O)N(C(C)(C)C)C(=O)C1Cl (centres undefined) | 3.94 (active)
10 | O=S(=O)(NCc1ccc2c(c1)OCO2)c1ccc2ccccc2c1 | -1.07 (inactive)
11 | CN1C(=O)C2(C(C#N)=C(N)Oc3c2c(=O)n(C)c(=O)n3C)c2ccccc21 (centres undefined) | -1.14 (inactive)
12 | COc1ccc(-c2nn(CN3CCN(C(c4ccccc4)c4ccccc4)CC3)c(=S)n2C)cc1 | -1.05 (inactive)
13 | COc1ccc(-c2nnc(N)o2)cc1 | 1.14 (inactive)
14 | O=C(O)CN(CP(=O)(O)O)CP(=O)(O)O | -4.38 (inactive)
15 | CC1(C)CC2CC(C)(CN2S(=O)(=O)c2ccc(N)cc2)C1 (centres undefined) | -1.15 (inactive)
16 | O=[N+]([O-])c1cc(Br)cc(C=Nc2ccc(I)cc2)c1O | inactive
17 | O=C(O)c1csc2c1CCCC2 | 2.51 (active)
18 | N#CC1(C#N)C(c2ccc(Cl)cc2Cl)C(C(=O)c2ccccc2)N2c3ccccc3C=CC21 (centres undefined) | 1.29 (inactive)
19 | O=c1cc(-c2ccc(O)cc2)oc2c(O)c(O)ccc12 | 1.16 (inactive)
20 | Brc1ccc(-c2csc(N3CCOCC3)n2)cc1 | 1.56 (inactive)
21 | O=[N+]([O-])c1ccccc1-n1ccnc1 | -1.71 (inactive)
22 | N#CC1=C(N)n2c(s/c(=C\c3ccc(Br)cc3)c2=O)=C(C#N)C1c1ccc(Br)cc1 (centres undefined) | -1.13 (inactive)

Row | SMILES | fold change
23 | S=c1n(CN2CCCCC2)nc(-c2ccccc2)n1-c1ccccc1 | 3.46 (active)
24 | CC1CC[C@H](C(C)C)C(O)C1 (some centres undefined) | -1.42 (inactive)
25 | CC(=O)Nc1ccc(S(=O)(=O)N2CCCC2C(=O)NC2CC2)cc1 (centres undefined) | -1.03 (inactive)
26 | O=[N+]([O-])c1ccc(-n2nnc3ccccc32)c([N+](=O)[O-])c1 | -1.31 (inactive)
27 | CCSc1ccc(Sc2ccc(SCC)s2)s1 | -1.05 (inactive)
28 | Nc1nc(=S)n(-c2ccccc2)[nH]1 | -2.51 (inactive)
29 | CCCCc1ccc(C2C3=C(CC(C)(C)CC3=O)OC3=C2C(=O)CC(C)(C)C3)s1 | -1.42 (inactive)
30 | O=C(O)/C=C/C(=O)NC1CCCCNC1=O (centres undefined) | -1.55 (inactive)
31 | CCOC(=O)c1nonc1N | 3.82 (active)
32 | O=c1ccn([C@H]2CCC(CO)O2)c(=O)[nH]1 (some centres undefined) | -1.46 (inactive)
33 | CCc1sc(C(C2C(=O)CC(C)(C)CC2=O)C2C(=O)CC(C)(C)CC2=O)cc1[N+](=O)[O-] | 3.11 (active)
34 | O=C(N=Nc1c(O)[nH]c2ccccc12)c1cc(-c2ccco2)[nH]n1 | inactive
35 | Cc1nc2ccc3ccccc3c2s1 | -2.18 (inactive)
36 | N#Cc1c(N)sc2c1CCCCC2 | 3 (active)
37 | CCOC(=O)C1=C(C(=O)OCC)SC(=C2C(=S)C(C)(C)N(C)c3ccc(C)cc32)S1 | -1 (inactive)
38 | O=S(=O)(Nc1cccc(F)c1)c1ccc(F)cc1 | -1.33 (inactive)
39 | O=[N+]([O-])c1cc(Cl)ccc1N1CCOCC1 | -1.07 (inactive)
40 | O=C1Nc2ccccc2/C1=N\N1C(=O)C2C=CC=CC2C1=O (centres undefined) | inactive
41 | CC1CCN(S(=O)(=O)c2ccc(Cl)cc2)CC1 | 1.93 (inactive)
42 | Clc1nc2ccccc2cc1C=Nc1ccc(Br)cc1 | 3.97 (active)
43 | CC1(C)CCC[C@@]2(C)C1CCC1(C)OC(=O)CC12 (some centres undefined) | -3.56 (inactive)
44 | O=C(NCCC1=CCCCC1)C(=O)NCc1ccco1 | -1.07 (inactive)

Row | SMILES | fold change
45 | COC1OC(C)C(OCc2ccccc2)C(O)C1O (centres undefined) | 1.93 (inactive)
46 | O=[N+]([O-])c1ccc(Cl)cc1SCCO | 3.06 (active)
47 | COc1ccc2nc(N=C(N)N)nc(C)c2c1 | 1.75 (inactive)
48 | Cc1cccc2c1N(C(=O)c1ccc(-c3ccccc3)cc1)C(C)(C)c1ssc(=S)c1-2 | -1.16 (inactive)
49 | O=S(=O)(NCCn1cccc1)c1ccc2ccccc2c1 | 1.09 (inactive)
50 | O=S(=O)(NCc1cccnc1)c1cccs1 | -1.29 (inactive)
51 | Cc1nc(N=C(N)N)nc2ccccc12 | 3.38 (active)
52 | Cc1cc(/C=c2\sc3nc4ccccc4n3c2=O)c(C)n1C1CCCC1 | -1.02 (inactive)
53 | OC[C@H]1O[C@@H](OC[C@H]2O[C@@H](O)[C@H](O)[C@@H](O)[C@@H]2O)[C@H](O)[C@@H](O)[C@@H]1O | -1.38 (inactive)
54 | Cc1cc(C)nc(SCCC(=O)O)n1 | -2.76 (inactive)
55 | CS(=O)(=O)NCCNC(=O)c1nonc1N | -1.3 (inactive)
56 | OCc1ccc(O)c2ncccc12 | -7.69 (inactive)
57 | O=C(O)/C=C/c1ccc(F)c(Br)c1 | -1.15 (inactive)
58 | O=C(C[n+]1ccccc1)c1cccs1 | 4.15 (active)
59 | NC(=O)c1c(NC(=O)CCC(=O)O)sc2c1CCCC2 | -1.38 (inactive)
60 | NC(Cc1cc(F)ccc1F)C(=O)O (centres undefined) | -3.72 (inactive)
61 | S=c1[nH]nc(Cn2cnc3ccccc32)n1-c1ccccc1 | 1.13 (inactive)
62 | OC[C@@H]1OC(O)[C@@H](O)[C@H](O)[C@H]1O[C@H]1O[C@H](CO)[C@@H](O)[C@H](O)[C@H]1O (some centres undefined) | 3.84 (active)
63 | O=[N+]([O-])c1ccc(N2CCOCC2)cc1 | 1.1 (inactive)
64 | Oc1c(Br)cc(Br)cc1C=Nc1ccc(Cl)cc1Cl | active
65 | S=C(c1ccc(-c2ccc(Br)cc2)o1)N1CCOCC1 | 1.09 (inactive)
66 | O=C(O)C1CC(=O)N(CC2CCCO2)C1 (centres undefined) | -1.58 (inactive)

Row | SMILES | fold change
67 | S=c1[nH]nc(Cc2cccc3ccccc23)o1 | -2.84 (inactive)
68 | CCOc1ccc2c(c1)-c1c(ssc1=S)C(C)(C)N2 | 5.41 (active)
69 | O=[N+]([O-])c1ccc(NCCO)c([N+](=O)[O-])c1 | 1.74 (inactive)
70 | CCOC(=O)c1c(NC(=O)c2cccs2)sc2c1CCCCC2 | 1.37 (inactive)
71 | CCOC(=O)c1c(NC(=O)c2ccco2)sc(C(=O)N2CCCC2)c1C | -2.09 (inactive)
72 | N#CCN(CC#N)C(=O)c1ccco1 | -1.86 (inactive)
73 | CC(C)(C)c1ccc(-c2nnc(-c3ccc(Cl)cc3Cl)o2)cc1 | -1.32 (inactive)
74 | O=S(=O)(NCCCl)c1ccccc1 | -1.04 (inactive)
75 | CC(=O)N/C(=N/c1nc(C)cc(C)n1)Nc1ccc(F)cc1F | inactive
76 | Cc1[nH]nc2c1C1(CCCCC1)C(C#N)=C(N)O2 | -1.09 (inactive)
77 | S=c1n(CN2CCOCC2)nnn1-c1ccccc1 | 4.24 (active)
78 | Cc1nccn1CCC(=O)O | 5.01 (active)
79 | CCCCCCCCCCCCCCC(CC(=O)O)C(=O)O (centres undefined) | 2.88 (active)
80 | Oc1ccc(Br)c(C=Nc2ccc(-c3ccc(N=Cc4cc(Br)ccc4O)cc3)cc2)c1 | active
81 | O=C(Nc1ccc(Cl)cc1)Nc1ccc(Cl)cc1Cl | -2.79 (inactive)
82 | O=C(Nc1ccc(Br)cc1Br)C(Cl)Cl | -6.77 (inactive)
83 | CC(=O)NS(=O)(=O)c1ccc(N)cc1 | -1.73 (inactive)
84 | O=C(NCCOC(=O)Nc1ccc(Cl)c(Cl)c1)Nc1ccc(Cl)c(Cl)c1 | -1.04 (inactive)
85 | CCS(=O)(=O)c1ccsc1S(=O)(=O)CC | -1.28 (inactive)
86 | O=C(O)C1CCCN1S(=O)(=O)c1cc(Cl)ccc1Cl (centres undefined) | -1.09 (inactive)
87 | O=[N+]([O-])c1ccc(N=Cc2cc(Br)cc(Br)c2O)c(O)c1 | inactive
88 | O=[N+]([O-])c1ccc(N2CCCC2)cc1Sc1cccc2cccnc12 | 1.11 (inactive)

Row | SMILES | fold change
89 | Cc1cc(C)nc(Sc2ccc3nsnc3c2[N+](=O)[O-])n1 | 2.01 (inactive)
90 | CC1CCCN(S(=O)(=O)c2cc(Cl)ccc2Cl)C1 (centres undefined) | 3.18 (active)
91 | Cc1cccc(NS(=O)(=O)c2cc(Cl)ccc2Cl)n1 | 1.41 (inactive)
92 | CC(C)NC(=O)CC(=O)NN=C1CCCC1 | 1.85 (inactive)
93 | C#CCN1C(=O)S/C(=C\c2ccc(N3CCCC3)cc2)C1=O | -1.24 (inactive)
94 | COc1cc2c(cc1N=Cc1cc(Br)ccc1O)oc1ccccc12 | inactive
95 | S=c1nc(-c2ccccc2Cl)[nH][nH]1 | -1.2 (inactive)
96 | NC(=O)c1c(NC(=O)CN2CCCCC2)sc2c1CCCC2 | -1.75 (inactive)
97 | O=[N+]([O-])c1ccc(N2CCN(S(=O)(=O)c3cc(Cl)ccc3Cl)CC2)cc1 | 5.36 (active)
98 | Clc1ccc(-c2nc3sc(-c4ccc(Cl)cc4Cl)nc3s2)c(Cl)c1 | -2.46 (inactive)
99 | Cc1ccc(C)n1-c1ccc(NC2CCCC2)c([N+](=O)[O-])c1 | -1.34 (inactive)
100 | COc1ccc(C2C3=C(Nc4ncnn42)c2ccccc2CC3)cc1OC (centres undefined) | inactive
101 | CCCN(CCC)C(=O)C(=O)N(CCC)CCC | -1.09 (inactive)
102 | COC(=O)C1=C(C)NC(=S)NC1c1cccs1 (centres undefined) | 1.16 (inactive)
103 | C=CCN(CC=C)C(=O)Cc1cccs1 | -1.46 (inactive)
104 | COc1ccc(OC)c(N=Cc2cc(Cl)cc(Cl)c2O)c1 | inactive
105 | O=C(O)c1[nH]c(=O)[nH]c(=O)c1[N+](=O)[O-] | 1.2 (inactive)
106 | CCc1sc(/C=C(/C#N)C(=O)OC)cc1[N+](=O)[O-] | -2.59 (inactive)
107 | C=CCOC(=O)c1sc(NC(=O)c2ccco2)nc1C | -1.45 (inactive)
108 | CCOC1(C)OC2CCC(CC)OC2O1 (centres undefined) | 1.54 (inactive)
109 | CN1CCC2(CC1)C(C#N)=C(N)Oc1n[nH]c(-c3ccccc3)c12 | 3.65 (active)
